Source: PubChem (Sanford-Burnham Center for Chemical Genomics)
PLAP act: human PLAP activation; P05187; purified PLAP enzyme, luminescent substrate read-out; active compounds read high; activation fold at 20 µM; hit rate 1.2% among 96,000; AID 696; in the data active = activation fold above about 2
CYP2C19 act: increases human CYP2C19 enzyme activity; P33261; recombinant CYP2C19, luciferin-H EGE luminescence; active compounds read high; 0 = fully inhibited enzyme, 1 = untreated enzyme; activation factor at 5 µM; 96,000 tested, under 10 active; AID 1025;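 active = activation factor of at least 2 at 5 µM in the primary screen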;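 note: 0 = wells with 2.5 mM tranylcypromine and 1 = vehicle-only wells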
Target sequence (P33261 whole entry, looked up): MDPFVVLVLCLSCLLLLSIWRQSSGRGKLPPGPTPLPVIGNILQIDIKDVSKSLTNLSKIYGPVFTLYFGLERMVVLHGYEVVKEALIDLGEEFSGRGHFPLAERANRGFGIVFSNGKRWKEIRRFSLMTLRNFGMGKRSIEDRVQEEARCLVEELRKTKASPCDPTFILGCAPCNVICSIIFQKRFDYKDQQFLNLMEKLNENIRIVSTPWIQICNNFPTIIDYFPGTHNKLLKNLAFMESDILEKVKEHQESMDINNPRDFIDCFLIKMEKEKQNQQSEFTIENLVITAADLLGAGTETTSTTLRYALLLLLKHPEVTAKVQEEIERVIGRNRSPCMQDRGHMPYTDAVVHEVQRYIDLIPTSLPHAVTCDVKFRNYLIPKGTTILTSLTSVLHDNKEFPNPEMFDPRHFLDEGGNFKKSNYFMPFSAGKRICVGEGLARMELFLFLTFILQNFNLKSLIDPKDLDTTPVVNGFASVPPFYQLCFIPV
CYP2C19 inhib: inhibitors of human CYP2C19 | hit rate 21% among 96,000 | AID 778 | CYP2C19 Supersomes, luciferin-H EGE luminescence, 30 min | inhibition, % at 5 µM | P33261;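 active = CYP2C19 inhibition above a set limit at 5 µM in the primary screen, cut at about 50% in these data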;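 note: plate controls were negative control wells for no effect and 2.5 mM tranylcypromine positive control for full effect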
CYP2C9 activ: CYP2C9 (human) activation | activation factor at 5 µM | hit rate 1.4% among 96,000 | AID 1024 | recombinant CYP2C9, luciferin-H conversion, luminescence; active compounds read high; factor 1 = untreated enzyme, 0 = blocked | P11712;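 active = activation factor of 2 or more for CYP2C9 at a 5 µM dose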;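 note: 0 = sulfaphenazole-blocked wells and 1 = vehicle-only wells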
CYP2C9 inh: human CYP2C9 inhibition; P11712; CYP2C9 Supersomes, luciferin-H conversion, luminescence; inhibition, % at 5 µM; hit rate 20% among 96,000; AID 777;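 active = blocking of liver enzyme CYP2C9 beyond about 50% at 5 µM, limit read from the data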
Numbers without * were called inactive. A selection: hits, their analogues and other compounds. The true share with any hit is near 31%.

Screening CC(C)(C)NC(=O)NC(=O)COc1ccccc1C#N returned PLAP act 1.3, CYP2C19 act 0.5, CYP2C19 inhib 50.7*, CYP2C9 activ 0.6 and CYP2C9 inh 44.4.
O=C(c1scc2c1CCCC2)N1CCCCC1 was read as PLAP act 0.9, CYP2C19 act 0.9, CYP2C19 inhib 7.8, CYP2C9 activ 1.2 and CYP2C9 inh -23.4.
For O=C1CS/C(=N\c2ccccn2)N1C1CCCCC1 the results were PLAP act 1, CYP2C19 act 1, CYP2C19 inhib 3.7, CYP2C9 activ 0.9 and CYP2C9 inh 8.6.
C/C(N)=C(/C#N)C(=O)COC(=O)COc1ccc(Cl)cc1C was read as PLAP act 1.2, CYP2C19 act 0.8, CYP2C19 inhib 20.6, CYP2C9 activ 1 and CYP2C9 inh 4.5.
`COC(=O)CSc1nnc(C)n1-c1cccc(C#N)c1` gave PLAP act 0.9, CYP2C19 act 1.2, CYP2C19 inhib -22.9, CYP2C9 activ 1.2 and CYP2C9 inh -18.3.
For Cn1c(=O)c2c(nc(Br)n2Cc2ccc3ccccc3c2)n(C)c1=O the results were PLAP act 0.9, CYP2C19 act 0.6, CYP2C19 inhib 39.1, CYP2C9 activ 0.7 and CYP2C9 inh 28.3.
For Cc1ccc(N(CC(=O)N2CCc3ccccc32)C2=NC(=O)CS2)cc1 the results were PLAP act 1.5, CYP2C19 act 0.4, CYP2C19 inhib 56.0*, CYP2C9 activ 0.3 and CYP2C9 inh 67.4*.
For O=C(O)CCCNS(=O)(=O)c1ccc(NCc2ccccc2)c(C(=O)O)c1 the results were PLAP act 1.3, CYP2C19 act 1.2, CYP2C19 inhib -18.9, CYP2C9 activ 1.1 and CYP2C9 inh -6.8.
COc1ccc(OC)c(-n2nnnc2SCC(=O)Nc2ccc(C(=O)N3CCCCC3)cc2)c1 was read as PLAP act 1.3, CYP2C19 act 0.2, CYP2C19 inhib 78.1*, CYP2C9 activ 0.3 and CYP2C9 inh 67.1*.
Cc1cccc(C)c1OCC(O)Cn1nnc2ccccc21 (centres undefined) was read as PLAP act 1.1, CYP2C19 act 0.4, CYP2C19 inhib 59.4*, CYP2C9 activ 0.8 and CYP2C9 inh 16.9.
Screening COc1cccc2c(=O)n(CC(=O)Nc3ccc(F)cc3)ccc12 returned PLAP act 1, CYP2C19 act 1, CYP2C19 inhib 4.7, CYP2C9 activ 1 and CYP2C9 inh -4.2.
Screening CCc1ccc2c(c1)/C(=N/N(C)C(=S)NC)C(=O)N2 returned PLAP act 0.9, CYP2C19 act 0.5, CYP2C19 inhib 51.6*, CYP2C9 activ 0.9 and CYP2C9 inh 10.8.
Screening CCC(C)(C(=O)NC1CCCCC1)N(Cc1ccco1)C(=O)c1ccc2c(c1)OCO2 (centres undefined) returned PLAP act 1.8, CYP2C19 act 0.2, CYP2C19 inhib 83.4*, CYP2C9 activ 0.4 and CYP2C9 inh 60.3*.
Screening COC(=O)Cn1c(=O)sc2ccccc21 returned PLAP act 0.9, CYP2C19 act 1, CYP2C19 inhib 3.0, CYP2C9 activ 1.1 and CYP2C9 inh -11.0.
COc1cc(NC(=O)CSc2nnc(-c3ccncc3)n2C2CCCCC2)ccc1NC(=O)c1ccco1 was read as PLAP act 1.6, CYP2C19 act 0.4, CYP2C19 inhib 62.0*, CYP2C9 activ 0.3 and CYP2C9 inh 71.5*.
CCCN(CCC)CCCNC(=O)C1c2cc(OC)c(OC)cc2C(=O)N(C)C1c1cccs1 (centres undefined) was read as PLAP act 2*, CYP2C19 act 1, CYP2C19 inhib 0.4, CYP2C9 activ 1 and CYP2C9 inh -4.7.
For Cc1cc(C(=O)COC(=O)C2=NNC(=O)CC2)c(C)n1-c1cccc(C(F)(F)F)c1 the results were PLAP act 1.4, CYP2C19 act 0.2, CYP2C19 inhib 78.4*, CYP2C9 activ 0.2 and CYP2C9 inh 81.0*.
`NCCOc1ccccc1-c1ccccc1` gave PLAP act 0.7, CYP2C19 act 0.4, CYP2C19 inhib 56.6*, CYP2C9 activ 0.3 and CYP2C9 inh 65.5*.
`c1cc2nnnn2nc1N1CCCCC1` gave PLAP act 0.8, CYP2C19 act 1.1, CYP2C19 inhib -14.2, CYP2C9 activ 1 and CYP2C9 inh 1.5.
CCCc1cc(-n2cnc3ccccc32)n2c(nc3ccccc32)c1C#N was read as PLAP act 1, CYP2C19 act 1.2, CYP2C19 inhib -23.9, CYP2C9 activ 0.5 and CYP2C9 inh 46.0.
Screening COc1ccc(-n2c(Cn3nnc4ccccc43)nnc2SCC(=O)O)cc1 returned PLAP act 1, CYP2C19 act 1, CYP2C19 inhib 1.1, CYP2C9 activ 1 and CYP2C9 inh -3.4.
Screening OC(CN1c2ccccc2Sc2ccccc21)Cn1nnc2ccccc21 (centres undefined) returned PLAP act 1.4, CYP2C19 act 0, CYP2C19 inhib 99.6*, CYP2C9 activ 0 and CYP2C9 inh 99.5*.
Screening COc1ccc(N2CCN(C(c3cc4cc(C)ccc4[nH]c3=O)c3nnnn3Cc3ccccc3)CC2)cc1 (centres undefined) returned PLAP act 1.6, CYP2C19 act 0.8, CYP2C19 inhib 21.3, CYP2C9 activ 0.8 and CYP2C9 inh 23.2.
Cc1cc(Cl)ccc1N=Cc1c(O)n(C)c(=O)n(C)c1=O was read as PLAP act 1, CYP2C19 act 1, CYP2C19 inhib -3.8, CYP2C9 activ 1 and CYP2C9 inh 1.0.
For Cc1ccc(NC(=S)NNC(=S)NCc2ccccc2)cc1 the results were PLAP act 1.1, CYP2C19 act 0.9, CYP2C19 inhib 12.5, CYP2C9 activ 0.1 and CYP2C9 inh 94.2*.
`CC1CCN(C(=O)Cn2c(SCC(=O)Nc3nccs3)nc3ccccc32)CC1` gave PLAP act 1.1, CYP2C19 act 0.2, CYP2C19 inhib 80.7*, CYP2C9 activ 0.2 and CYP2C9 inh 78.7*.
CCN1CCCC1CNC(=O)Cn1cccc1C(=O)c1ccccc1 (centres undefined) was read as PLAP act 1.1, CYP2C19 act 1.1, CYP2C19 inhib -9.1, CYP2C9 activ 1.1 and CYP2C9 inh -6.7.
Screening COc1nc(OC/C(N)=N/O)nc(N2CCOCC2)n1 returned PLAP act 1.1, CYP2C19 act 1, CYP2C19 inhib 0.5, CYP2C9 activ 0.9 and CYP2C9 inh 11.3.
`Cc1cccc2cc(C(c3nnnn3C(C)(C)C)N(Cc3ccco3)CC3CCCO3)c(=O)[nH]c12` (centres undefined) gave PLAP act 1.5, CYP2C19 act 0.8, CYP2C19 inhib 23.7, CYP2C9 activ 0.4 and CYP2C9 inh 56.4*.
Screening CCOC(=O)C1C(=O)NC(C)C1c1ccccc1 (centres undefined) returned PLAP act 1.2, CYP2C19 act 1.2, CYP2C19 inhib -21.9, CYP2C9 activ 1.1 and CYP2C9 inh -8.1.
CC(=O)c1cc2c(cc1NS(=O)(=O)c1ccc3c(c1)OCCO3)OCO2 was read as PLAP act 1, CYP2C19 act 0, CYP2C19 inhib 98.7*, CYP2C9 activ 1.7 and CYP2C9 inh -71.0.
